# Measured values taken from PubChem BioAssay AID1159580 (chemical genetic matrix, 2015).
# The whole screen tested about 5,500 compounds, of which about 2,000 (36%) were called active. Inconclusive results (about 18%) are left out. Some of the results follow. Values without a mark were called inactive. Cut-off read from the data, not from the text of the source: active = normalized growth mostly below about 0.91 (no sharp cut-off); inconclusive = no clear call, values can overlap the other calls; inactive = mostly above about 0.92.
# Experiment: chemical genetic growth profiling, strain panel (AID 1159580);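 note: tested at 20 µM; growth read once vehicle control cultures reached saturation at 30 °C; 1 = growth at the plate median or of vehicle wells; lower values mean less growth of the strain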
# Conditions: growth OD
structure (smiles),measurement,setting,value
CCC/C=C/C=C/[C@@H]1C[C@@H](O)[C@@H](O)C(=O)[C@H]1C=O,normalized growth,"S. cerevisiae deletion strains, locus YBR021W, strain FUR4, active compounds read low",1.01
same,normalized growth,"S. cerevisiae deletion strains, locus YBR229C, strain ROT2, active compounds read low",0.992
same,normalized growth,"S. cerevisiae deletion strains, locus YCL029C, strain bik1, active compounds read low",0.98
same,normalized growth,"S. cerevisiae deletion strains, locus YDL035C, strain GPR1, active compounds read low",1
same,normalized growth,"S. cerevisiae deletion strains, locus YDL074C, strain BRE1, active compounds read low",1.01
same,normalized growth,"S. cerevisiae deletion strains, locus YDL101C, strain DUN1, active compounds read low",0.994
same,normalized growth,"S. cerevisiae deletion strains, locus YDL185W, strain tfp1, active compounds read low",0.0596 (active)
same,normalized growth,"S. cerevisiae deletion strains, locus YDL192W, strain arf1, active compounds read low",0.949
same,normalized growth,"S. cerevisiae deletion strains, locus YDR101C, strain arx1, active compounds read low",0.978
same,normalized growth,"S. cerevisiae deletion strains, locus YDR162C, strain NBP2, active compounds read low",0.982
same,normalized growth,"S. cerevisiae deletion strains, locus YDR318W, strain mcm21, active compounds read low",0.959
same,normalized growth,"S. cerevisiae deletion strains, locus YDR388W, active compounds read low",0.955
same,normalized growth,"S. cerevisiae deletion strains, locus YDR502C, strain sam2, active compounds read low",0.976
same,normalized growth,"S. cerevisiae deletion strains, locus YEL061C, strain CIN8, active compounds read low",0.984
same,normalized growth,"S. cerevisiae deletion strains, locus YER110C, active compounds read low",0.999
same,normalized growth,"S. cerevisiae deletion strains, locus YER155C, strain BEM2, active compounds read low",0.955
same,normalized growth,"S. cerevisiae deletion strains, locus YER167W, strain BCK2, active compounds read low",0.976
same,normalized growth,"S. cerevisiae deletion strains, locus YGL078C, strain dbp3, active compounds read low",0.94
same,normalized growth,"S. cerevisiae deletion strains, locus YGL086W, strain mad1, active compounds read low",0.976
same,normalized growth,"S. cerevisiae deletion strains, locus YGL248W, strain PDE1, active compounds read low",1
same,normalized growth,"S. cerevisiae deletion strains, locus YGR135W, strain pre9, active compounds read low",0.988
same,normalized growth,"S. cerevisiae deletion strains, locus YGR252W, strain gcn5, active compounds read low",1.16
same,normalized growth,"S. cerevisiae deletion strains, locus YHR030C, strain SLT2, active compounds read low",0.978
same,normalized growth,"S. cerevisiae deletion strains, locus YHR079C, strain IRE1 (second series), active compounds read low",0.981
same,normalized growth,"S. cerevisiae deletion strains, locus YHR094C, strain hxt1, active compounds read low",0.97
same,normalized growth,"S. cerevisiae deletion strains, locus YHR129C, strain ARP1, active compounds read low",0.99
same,normalized growth,"S. cerevisiae deletion strains, locus YHR200W, strain rpn10, active compounds read low",0.972
same,normalized growth,"S. cerevisiae deletion strains, locus YIL066C, strain RNR3, active compounds read low",0.971
same,normalized growth,"S. cerevisiae deletion strains, locus YIL073C, strain SPO22, active compounds read low",1.03
same,normalized growth,"S. cerevisiae deletion strains, locus YIL125W, strain kgd1, active compounds read low",0.853 (active)
same,normalized growth,"S. cerevisiae deletion strains, locus YIR030C, strain dcg1, active compounds read low",0.975
same,normalized growth,"S. cerevisiae deletion strains, locus YJL095W, strain BCK1, active compounds read low",1.03
same,normalized growth,"S. cerevisiae deletion strains, locus YJL134W, strain LCB3, active compounds read low",0.947
same,normalized growth,"S. cerevisiae deletion strains, locus YJL168C, strain set2, active compounds read low",0.973
same,normalized growth,"S. cerevisiae deletion strains, locus YJL187C, strain SWE1 (second series), active compounds read low",1.03
same,normalized growth,"S. cerevisiae deletion strains, locus YJR043C, strain POL32, active compounds read low",0.99
same,normalized growth,"S. cerevisiae deletion strains, locus YJR075W, strain HOC1, active compounds read low",0.977
same,normalized growth,"S. cerevisiae deletion strains, locus YKL009W, strain mrt4, active compounds read low",0.76 (active)
same,normalized growth,"S. cerevisiae deletion strains, locus YKL068W, active compounds read low",0.928 (active)
same,normalized growth,"S. cerevisiae deletion strains, locus YKL085W, strain MDH1 (second series), active compounds read low",0.88 (active)
same,normalized growth,"S. cerevisiae deletion strains, locus YKL085W, strain MDH1, active compounds read low",0.88 (active)
same,normalized growth,"S. cerevisiae deletion strains, locus YKL190W, strain CNB1, active compounds read low",0.964
same,normalized growth,"S. cerevisiae deletion strains, locus YKR001C, strain vps1, active compounds read low",0.901
same,normalized growth,"S. cerevisiae deletion strains, locus YLR039C, strain RIC1, active compounds read low",0.496 (active)
same,normalized growth,"S. cerevisiae deletion strains, locus YLR058C, strain SHM2, active compounds read low",0.99
same,normalized growth,"S. cerevisiae deletion strains, locus YLR102C, strain apc9, active compounds read low",0.983
same,normalized growth,"S. cerevisiae deletion strains, locus YLR262C, strain YPT6, active compounds read low",0.504 (active)
same,normalized growth,"S. cerevisiae deletion strains, locus YLR268W, strain sec22, active compounds read low",0.829 (active)
same,normalized growth,"S. cerevisiae deletion strains, locus YLR330W, strain CHS5, active compounds read low",0.946
same,normalized growth,"S. cerevisiae deletion strains, locus YLR342W, strain FKS1 (second series), active compounds read low",0.948
same,normalized growth,"S. cerevisiae deletion strains, locus YLR371W, strain rom2, active compounds read low",0.978
same,normalized growth,"S. cerevisiae deletion strains, locus YLR418C, strain cdc73, active compounds read low",0.999
same,normalized growth,"S. cerevisiae deletion strains, locus YML016C, strain PPZ1, active compounds read low",0.986
same,normalized growth,"S. cerevisiae deletion strains, locus YML032C, strain rad52, active compounds read low",0.954
same,normalized growth,"S. cerevisiae deletion strains, locus YML124C, strain tub3, active compounds read low",0.991
same,normalized growth,"S. cerevisiae deletion strains, locus YMR078C, strain ctf18, active compounds read low",0.973
same,normalized growth,"S. cerevisiae deletion strains, locus YMR223W, strain ubp8, active compounds read low",0.929
same,normalized growth,"S. cerevisiae deletion strains, locus YMR263W, strain SAP30, active compounds read low",0.992
same,normalized growth,"S. cerevisiae deletion strains, locus YMR307W, strain GAS1, active compounds read low",1.04
same,normalized growth,"S. cerevisiae deletion strains, locus YNL067W, strain RPL9B, active compounds read low",0.986
same,normalized growth,"S. cerevisiae deletion strains, locus YNL153C, strain GIM3, active compounds read low",1.01
same,normalized growth,"S. cerevisiae deletion strains, locus YNL233W, strain BNI4, active compounds read low",0.973
same,normalized growth,"S. cerevisiae deletion strains, locus YNL250W, strain rad50, active compounds read low",0.821 (active)
same,normalized growth,"S. cerevisiae deletion strains, locus YNL271C, strain bni1, active compounds read low",0.732 (active)
same,normalized growth,"S. cerevisiae deletion strains, locus YNL298W, strain CLA4, active compounds read low",0.901 (active)
same,normalized growth,"S. cerevisiae deletion strains, locus YNL307C, strain MCK1, active compounds read low",0.954
same,normalized growth,"S. cerevisiae deletion strains, locus YNL322C, strain KRE1, active compounds read low",0.984
same,normalized growth,"S. cerevisiae deletion strains, locus YNR052C, strain pop2, active compounds read low",0.907 (active)
same,normalized growth,"S. cerevisiae deletion strains, locus YOL006C, strain TOP1, active compounds read low",0.52 (active)
same,normalized growth,"S. cerevisiae deletion strains, locus YOL012C, strain htz1",0.336
same,normalized growth,"S. cerevisiae deletion strains, locus YOL147C, strain pex11, active compounds read low",0.986
same,normalized growth,"S. cerevisiae deletion strains, locus YOR061W, strain CKA2, active compounds read low",0.986
same,normalized growth,"S. cerevisiae deletion strains, locus YOR069W, strain VPS5, active compounds read low",0.979
same,normalized growth,"S. cerevisiae deletion strains, locus YOR136W, strain idh2, active compounds read low",0.996
same,normalized growth,"S. cerevisiae deletion strains, locus YOR144C, strain elg1, active compounds read low",0.982
same,normalized growth,"S. cerevisiae deletion strains, locus YOR184W, strain ser1, active compounds read low",0.938
same,normalized growth,"S. cerevisiae deletion strains, locus YOR316C, strain cot1, active compounds read low",0.979
same,normalized growth,"S. cerevisiae deletion strains, locus YPR119W, strain clb2, active compounds read low",0.971
same,normalized growth,"S. cerevisiae deletion strains, locus YPR141C, strain kar3, active compounds read low",0.804 (active)
same,normalized growth,"S. cerevisiae deletion strains, locus YPR163C, strain tif3, active compounds read low",0.983
same,normalized growth,"S. cerevisiae deletion strains, locus YPR167C, strain met16, active compounds read low",0.979
same,normalized growth,"S. cerevisiae deletion strains, strain wtn01, active compounds read low",0.973
same,normalized growth,"S. cerevisiae strains, strain wild type, active compounds read low",0.971
